According to the supplement of paper PMC11732987, “Enantioselective OTUD7B fragment discovery through chemoproteomics screening and high-throughput optimisation” (Communications Chemistry, 2025):

Key:
Assay in all cases: log2 ratio of Biotin-Ahx-Ub-VS probe labelling (fragment/DMSO); higher = less target engagement (more negative = stronger competition), active = hit call of the paper (q ≤ 0.05, log2 ratio ≤ -1)
Conditions in all cases: compound concentration: 200 uM; treatment time: 3 h
USP34 = USP34 (UniProt Q70CQ2)
Sequence of USP34 (Q70CQ2 whole entry, the tested form may be a part): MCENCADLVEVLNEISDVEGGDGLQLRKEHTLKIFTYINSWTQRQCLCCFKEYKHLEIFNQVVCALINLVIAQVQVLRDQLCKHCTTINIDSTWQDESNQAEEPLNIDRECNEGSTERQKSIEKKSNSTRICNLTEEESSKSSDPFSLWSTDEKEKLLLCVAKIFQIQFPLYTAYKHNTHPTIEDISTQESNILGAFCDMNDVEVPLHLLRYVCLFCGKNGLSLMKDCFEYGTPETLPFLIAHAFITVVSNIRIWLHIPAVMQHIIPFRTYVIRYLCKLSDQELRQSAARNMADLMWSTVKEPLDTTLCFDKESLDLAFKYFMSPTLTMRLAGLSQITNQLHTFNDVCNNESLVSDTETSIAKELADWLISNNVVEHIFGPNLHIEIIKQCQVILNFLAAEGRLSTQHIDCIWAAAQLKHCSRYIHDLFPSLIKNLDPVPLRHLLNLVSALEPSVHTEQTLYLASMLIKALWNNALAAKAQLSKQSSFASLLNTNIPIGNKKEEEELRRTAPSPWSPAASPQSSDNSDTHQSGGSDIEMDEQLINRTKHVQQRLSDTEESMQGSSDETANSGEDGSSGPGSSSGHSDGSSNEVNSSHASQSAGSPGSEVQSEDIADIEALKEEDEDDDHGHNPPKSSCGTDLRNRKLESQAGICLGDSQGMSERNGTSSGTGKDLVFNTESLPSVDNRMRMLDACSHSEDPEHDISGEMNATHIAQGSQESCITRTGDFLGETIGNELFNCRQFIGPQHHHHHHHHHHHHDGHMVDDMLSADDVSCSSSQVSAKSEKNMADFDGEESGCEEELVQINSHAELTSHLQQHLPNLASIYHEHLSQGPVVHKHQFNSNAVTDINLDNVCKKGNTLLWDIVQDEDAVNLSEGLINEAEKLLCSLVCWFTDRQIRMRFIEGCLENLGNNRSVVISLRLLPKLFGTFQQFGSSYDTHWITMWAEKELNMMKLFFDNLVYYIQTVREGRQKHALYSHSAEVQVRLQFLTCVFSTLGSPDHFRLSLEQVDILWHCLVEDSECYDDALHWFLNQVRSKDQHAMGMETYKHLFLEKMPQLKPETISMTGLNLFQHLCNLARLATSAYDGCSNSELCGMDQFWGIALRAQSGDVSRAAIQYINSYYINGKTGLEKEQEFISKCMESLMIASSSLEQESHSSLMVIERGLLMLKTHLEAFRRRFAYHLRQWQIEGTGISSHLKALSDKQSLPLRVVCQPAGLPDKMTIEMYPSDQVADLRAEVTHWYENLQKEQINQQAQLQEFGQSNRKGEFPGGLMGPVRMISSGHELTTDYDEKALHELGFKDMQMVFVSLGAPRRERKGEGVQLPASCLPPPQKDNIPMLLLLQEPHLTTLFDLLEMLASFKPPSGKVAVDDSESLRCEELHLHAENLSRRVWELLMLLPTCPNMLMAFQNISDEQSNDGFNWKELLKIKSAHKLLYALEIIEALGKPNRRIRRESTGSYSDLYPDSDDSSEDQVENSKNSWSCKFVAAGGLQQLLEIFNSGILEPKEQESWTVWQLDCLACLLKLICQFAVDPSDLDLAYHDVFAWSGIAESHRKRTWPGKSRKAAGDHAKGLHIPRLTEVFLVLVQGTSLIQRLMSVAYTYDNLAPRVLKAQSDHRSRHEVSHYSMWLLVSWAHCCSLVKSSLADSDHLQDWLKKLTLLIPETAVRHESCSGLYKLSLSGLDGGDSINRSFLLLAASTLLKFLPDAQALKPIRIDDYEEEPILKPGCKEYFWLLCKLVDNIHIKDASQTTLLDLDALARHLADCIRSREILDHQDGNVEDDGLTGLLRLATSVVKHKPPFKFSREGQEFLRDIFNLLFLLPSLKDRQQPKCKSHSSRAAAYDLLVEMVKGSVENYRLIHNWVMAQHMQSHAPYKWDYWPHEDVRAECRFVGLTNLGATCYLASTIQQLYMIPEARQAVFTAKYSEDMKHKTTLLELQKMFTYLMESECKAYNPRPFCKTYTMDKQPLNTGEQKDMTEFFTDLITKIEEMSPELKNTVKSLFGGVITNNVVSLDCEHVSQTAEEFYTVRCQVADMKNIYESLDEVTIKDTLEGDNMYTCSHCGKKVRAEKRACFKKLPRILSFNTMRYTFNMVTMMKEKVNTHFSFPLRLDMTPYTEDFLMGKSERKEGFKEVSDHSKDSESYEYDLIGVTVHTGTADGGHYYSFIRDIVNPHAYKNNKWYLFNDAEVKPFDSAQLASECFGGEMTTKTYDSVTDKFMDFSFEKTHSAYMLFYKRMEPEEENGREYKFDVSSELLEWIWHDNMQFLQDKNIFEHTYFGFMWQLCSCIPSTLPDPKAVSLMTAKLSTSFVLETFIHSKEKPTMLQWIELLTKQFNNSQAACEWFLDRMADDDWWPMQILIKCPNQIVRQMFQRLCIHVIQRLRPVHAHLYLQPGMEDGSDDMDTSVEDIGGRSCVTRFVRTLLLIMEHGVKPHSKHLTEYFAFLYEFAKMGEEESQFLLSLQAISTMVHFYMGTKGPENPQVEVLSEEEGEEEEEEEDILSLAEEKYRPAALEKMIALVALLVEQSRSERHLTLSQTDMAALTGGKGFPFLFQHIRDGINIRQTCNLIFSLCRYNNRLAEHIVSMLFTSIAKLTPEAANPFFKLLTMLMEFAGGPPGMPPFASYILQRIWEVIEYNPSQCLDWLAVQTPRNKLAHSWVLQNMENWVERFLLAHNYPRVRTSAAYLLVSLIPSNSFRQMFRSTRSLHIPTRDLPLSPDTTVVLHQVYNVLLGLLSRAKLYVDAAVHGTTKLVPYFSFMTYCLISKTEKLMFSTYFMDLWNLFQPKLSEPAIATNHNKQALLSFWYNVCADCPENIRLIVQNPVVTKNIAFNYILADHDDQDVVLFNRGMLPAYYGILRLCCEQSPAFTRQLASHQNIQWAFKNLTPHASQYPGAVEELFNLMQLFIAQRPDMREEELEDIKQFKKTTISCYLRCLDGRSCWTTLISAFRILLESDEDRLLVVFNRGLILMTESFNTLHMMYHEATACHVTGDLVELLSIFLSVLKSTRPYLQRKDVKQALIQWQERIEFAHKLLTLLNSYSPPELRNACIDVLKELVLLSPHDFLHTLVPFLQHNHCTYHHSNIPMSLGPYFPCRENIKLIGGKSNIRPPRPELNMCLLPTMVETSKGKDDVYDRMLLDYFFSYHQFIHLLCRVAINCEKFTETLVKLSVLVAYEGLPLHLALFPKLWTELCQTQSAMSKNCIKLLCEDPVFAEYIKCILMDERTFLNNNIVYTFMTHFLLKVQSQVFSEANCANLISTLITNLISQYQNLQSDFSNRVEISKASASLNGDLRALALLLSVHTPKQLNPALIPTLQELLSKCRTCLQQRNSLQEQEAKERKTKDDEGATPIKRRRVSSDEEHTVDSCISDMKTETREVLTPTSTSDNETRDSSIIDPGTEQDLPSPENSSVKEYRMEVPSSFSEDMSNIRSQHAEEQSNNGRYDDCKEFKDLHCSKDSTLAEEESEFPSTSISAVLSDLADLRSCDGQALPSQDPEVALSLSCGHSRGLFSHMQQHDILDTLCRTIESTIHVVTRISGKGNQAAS
Method in brief: (§1)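 Triplicate samples of HEK293T lysate, 495 µg each, received fragment at 200 µM or vehicle for 3 h, followed by Biotin-Ahx-Ub-VS (0.5 µM final) for 1 h. After NeutrAvidin enrichment of labelled DUBs and LysC/trypsin digestion, peptides were run by diaPASEF LC-MS/MS. The values are average log2 fragment/vehicle ratios from global-median-normalised Spectronaut label-free quantities, tested by unpaired t-test on proteins having ≥2 unique peptides.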

USP36 = target: T1, USP36 (UniProt Q9P275)
T1 sequence (whole entry): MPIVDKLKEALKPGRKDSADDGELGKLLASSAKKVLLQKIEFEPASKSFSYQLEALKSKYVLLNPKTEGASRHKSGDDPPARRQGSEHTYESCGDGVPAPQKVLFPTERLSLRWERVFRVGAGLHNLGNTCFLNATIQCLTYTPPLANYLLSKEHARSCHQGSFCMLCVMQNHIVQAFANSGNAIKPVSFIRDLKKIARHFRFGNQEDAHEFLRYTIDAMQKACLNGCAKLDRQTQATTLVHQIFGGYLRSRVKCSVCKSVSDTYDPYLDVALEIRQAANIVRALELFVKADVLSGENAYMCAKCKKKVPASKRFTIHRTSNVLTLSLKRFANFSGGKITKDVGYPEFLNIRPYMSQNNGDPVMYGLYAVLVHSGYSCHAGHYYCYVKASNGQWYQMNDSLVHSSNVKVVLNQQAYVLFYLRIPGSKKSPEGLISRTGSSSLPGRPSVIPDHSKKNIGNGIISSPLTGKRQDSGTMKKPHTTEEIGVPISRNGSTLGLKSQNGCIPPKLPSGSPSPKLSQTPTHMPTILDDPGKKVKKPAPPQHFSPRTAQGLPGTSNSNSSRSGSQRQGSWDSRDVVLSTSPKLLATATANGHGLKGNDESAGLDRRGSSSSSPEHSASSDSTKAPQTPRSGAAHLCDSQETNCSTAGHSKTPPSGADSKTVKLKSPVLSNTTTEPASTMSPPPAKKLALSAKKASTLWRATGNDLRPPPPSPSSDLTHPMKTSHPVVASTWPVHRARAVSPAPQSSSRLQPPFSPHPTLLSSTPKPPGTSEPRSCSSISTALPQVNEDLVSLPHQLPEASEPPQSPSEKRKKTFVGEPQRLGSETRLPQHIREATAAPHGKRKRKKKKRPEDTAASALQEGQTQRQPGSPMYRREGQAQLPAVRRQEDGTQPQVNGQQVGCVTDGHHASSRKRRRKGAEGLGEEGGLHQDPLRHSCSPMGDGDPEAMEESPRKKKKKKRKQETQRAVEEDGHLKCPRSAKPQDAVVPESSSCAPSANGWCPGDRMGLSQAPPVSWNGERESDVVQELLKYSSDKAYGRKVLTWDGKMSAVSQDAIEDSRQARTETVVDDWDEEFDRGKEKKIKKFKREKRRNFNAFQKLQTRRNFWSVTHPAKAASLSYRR
Method in brief: as §1

USP38 = target: T2, USP38 (UniProt Q8NB14)
T2 sequence (whole entry): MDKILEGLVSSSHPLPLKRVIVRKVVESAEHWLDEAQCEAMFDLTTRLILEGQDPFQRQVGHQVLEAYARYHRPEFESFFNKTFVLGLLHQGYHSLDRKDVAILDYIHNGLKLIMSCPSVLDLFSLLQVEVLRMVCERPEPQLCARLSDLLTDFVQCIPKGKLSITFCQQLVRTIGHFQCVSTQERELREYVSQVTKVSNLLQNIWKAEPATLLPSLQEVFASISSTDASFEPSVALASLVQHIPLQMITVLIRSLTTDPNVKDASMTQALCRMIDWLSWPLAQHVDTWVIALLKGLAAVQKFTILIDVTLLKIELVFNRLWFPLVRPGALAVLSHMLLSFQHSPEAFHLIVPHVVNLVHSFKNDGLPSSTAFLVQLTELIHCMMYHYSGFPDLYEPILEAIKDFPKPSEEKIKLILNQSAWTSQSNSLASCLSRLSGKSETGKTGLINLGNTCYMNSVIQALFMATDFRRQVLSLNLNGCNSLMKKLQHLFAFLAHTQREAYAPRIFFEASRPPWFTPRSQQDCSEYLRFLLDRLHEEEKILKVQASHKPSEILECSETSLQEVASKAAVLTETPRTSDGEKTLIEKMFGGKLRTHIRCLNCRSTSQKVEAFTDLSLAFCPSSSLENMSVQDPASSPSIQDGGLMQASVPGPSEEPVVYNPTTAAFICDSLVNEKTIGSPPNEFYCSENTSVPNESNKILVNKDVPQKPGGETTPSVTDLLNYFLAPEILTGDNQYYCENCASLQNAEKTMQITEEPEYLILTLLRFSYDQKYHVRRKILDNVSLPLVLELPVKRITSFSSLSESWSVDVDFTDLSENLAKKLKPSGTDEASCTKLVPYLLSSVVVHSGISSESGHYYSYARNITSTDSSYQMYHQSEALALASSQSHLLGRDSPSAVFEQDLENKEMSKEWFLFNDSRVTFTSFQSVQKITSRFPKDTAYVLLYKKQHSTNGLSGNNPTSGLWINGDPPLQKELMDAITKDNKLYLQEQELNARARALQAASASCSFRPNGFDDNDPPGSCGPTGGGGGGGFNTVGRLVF
Method in brief: as §1

USP39 = target: T3, USP39 (UniProt Q53GS9)
T3 sequence (whole entry): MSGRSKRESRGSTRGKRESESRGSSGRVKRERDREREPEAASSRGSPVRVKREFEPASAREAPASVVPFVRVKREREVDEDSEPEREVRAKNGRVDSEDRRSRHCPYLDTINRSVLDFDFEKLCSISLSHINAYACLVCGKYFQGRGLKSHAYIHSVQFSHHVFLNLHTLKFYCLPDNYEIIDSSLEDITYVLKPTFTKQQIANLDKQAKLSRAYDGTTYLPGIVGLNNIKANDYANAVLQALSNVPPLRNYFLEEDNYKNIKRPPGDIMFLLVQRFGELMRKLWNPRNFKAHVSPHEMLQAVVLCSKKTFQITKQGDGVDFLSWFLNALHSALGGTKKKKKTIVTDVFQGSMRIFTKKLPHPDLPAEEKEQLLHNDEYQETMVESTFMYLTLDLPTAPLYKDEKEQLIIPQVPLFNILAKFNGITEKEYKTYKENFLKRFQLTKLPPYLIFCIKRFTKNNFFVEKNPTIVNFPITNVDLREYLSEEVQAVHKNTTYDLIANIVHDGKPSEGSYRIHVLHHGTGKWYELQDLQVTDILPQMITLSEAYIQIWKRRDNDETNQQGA
Method in brief: as §1

USP4 = target: T4, USP4 (UniProt Q13107)
T4 sequence (whole entry): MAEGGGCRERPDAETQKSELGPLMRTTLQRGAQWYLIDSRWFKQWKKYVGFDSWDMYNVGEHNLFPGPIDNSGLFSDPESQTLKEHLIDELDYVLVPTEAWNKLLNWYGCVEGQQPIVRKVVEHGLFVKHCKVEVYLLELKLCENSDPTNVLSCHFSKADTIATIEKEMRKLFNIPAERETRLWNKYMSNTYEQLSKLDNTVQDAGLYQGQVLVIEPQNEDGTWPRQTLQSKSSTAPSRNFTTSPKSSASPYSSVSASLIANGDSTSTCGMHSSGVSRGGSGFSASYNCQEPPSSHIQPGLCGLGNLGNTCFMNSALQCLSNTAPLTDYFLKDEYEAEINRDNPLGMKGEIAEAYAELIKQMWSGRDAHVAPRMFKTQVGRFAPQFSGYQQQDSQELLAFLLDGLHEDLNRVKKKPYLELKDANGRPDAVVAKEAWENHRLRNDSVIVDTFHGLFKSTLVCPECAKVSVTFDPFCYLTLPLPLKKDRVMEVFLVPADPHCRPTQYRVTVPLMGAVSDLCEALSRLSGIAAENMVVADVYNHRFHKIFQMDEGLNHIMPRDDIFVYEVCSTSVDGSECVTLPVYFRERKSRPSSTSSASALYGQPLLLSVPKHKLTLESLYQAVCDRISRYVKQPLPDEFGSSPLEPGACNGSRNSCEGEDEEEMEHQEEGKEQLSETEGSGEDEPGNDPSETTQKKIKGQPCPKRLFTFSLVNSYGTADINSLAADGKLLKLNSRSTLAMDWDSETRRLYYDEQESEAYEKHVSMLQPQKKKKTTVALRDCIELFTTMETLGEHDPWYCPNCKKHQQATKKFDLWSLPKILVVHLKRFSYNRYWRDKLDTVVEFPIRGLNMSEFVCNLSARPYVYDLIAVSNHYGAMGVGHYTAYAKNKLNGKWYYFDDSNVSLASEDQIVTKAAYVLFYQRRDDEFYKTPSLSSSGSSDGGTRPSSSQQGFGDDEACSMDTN
Method in brief: as §1

Measured: log2 ratio of Biotin-Ahx-Ub-VS probe labelling

COc1ccc(CN(C)C(=O)CCl)cc1
inactive: USP34 -0.0886 | USP36 0.0384 | USP38 0.0505 | USP39 0.298 | USP4 -0.016
